Laboratory results taken from the supplement of paper PMC11732987, “Enantioselective OTUD7B fragment discovery through chemoproteomics screening and high-throughput optimisation” (Communications Chemistry, 2025).

Tests used:
Test in all cases: log2 ratio of Biotin-Ahx-Ub-VS probe labelling (fragment/DMSO); higher = less target engagement (more negative = stronger competition), active = hit call of the paper (q ≤ 0.05, log2 ratio ≤ -1)
Settings in all cases: compound concentration: 200 uM; treatment time: 3 h
USP34 = USP34 (UniProt Q70CQ2)
Sequence of USP34 (Q70CQ2 whole entry, the tested form may be a part): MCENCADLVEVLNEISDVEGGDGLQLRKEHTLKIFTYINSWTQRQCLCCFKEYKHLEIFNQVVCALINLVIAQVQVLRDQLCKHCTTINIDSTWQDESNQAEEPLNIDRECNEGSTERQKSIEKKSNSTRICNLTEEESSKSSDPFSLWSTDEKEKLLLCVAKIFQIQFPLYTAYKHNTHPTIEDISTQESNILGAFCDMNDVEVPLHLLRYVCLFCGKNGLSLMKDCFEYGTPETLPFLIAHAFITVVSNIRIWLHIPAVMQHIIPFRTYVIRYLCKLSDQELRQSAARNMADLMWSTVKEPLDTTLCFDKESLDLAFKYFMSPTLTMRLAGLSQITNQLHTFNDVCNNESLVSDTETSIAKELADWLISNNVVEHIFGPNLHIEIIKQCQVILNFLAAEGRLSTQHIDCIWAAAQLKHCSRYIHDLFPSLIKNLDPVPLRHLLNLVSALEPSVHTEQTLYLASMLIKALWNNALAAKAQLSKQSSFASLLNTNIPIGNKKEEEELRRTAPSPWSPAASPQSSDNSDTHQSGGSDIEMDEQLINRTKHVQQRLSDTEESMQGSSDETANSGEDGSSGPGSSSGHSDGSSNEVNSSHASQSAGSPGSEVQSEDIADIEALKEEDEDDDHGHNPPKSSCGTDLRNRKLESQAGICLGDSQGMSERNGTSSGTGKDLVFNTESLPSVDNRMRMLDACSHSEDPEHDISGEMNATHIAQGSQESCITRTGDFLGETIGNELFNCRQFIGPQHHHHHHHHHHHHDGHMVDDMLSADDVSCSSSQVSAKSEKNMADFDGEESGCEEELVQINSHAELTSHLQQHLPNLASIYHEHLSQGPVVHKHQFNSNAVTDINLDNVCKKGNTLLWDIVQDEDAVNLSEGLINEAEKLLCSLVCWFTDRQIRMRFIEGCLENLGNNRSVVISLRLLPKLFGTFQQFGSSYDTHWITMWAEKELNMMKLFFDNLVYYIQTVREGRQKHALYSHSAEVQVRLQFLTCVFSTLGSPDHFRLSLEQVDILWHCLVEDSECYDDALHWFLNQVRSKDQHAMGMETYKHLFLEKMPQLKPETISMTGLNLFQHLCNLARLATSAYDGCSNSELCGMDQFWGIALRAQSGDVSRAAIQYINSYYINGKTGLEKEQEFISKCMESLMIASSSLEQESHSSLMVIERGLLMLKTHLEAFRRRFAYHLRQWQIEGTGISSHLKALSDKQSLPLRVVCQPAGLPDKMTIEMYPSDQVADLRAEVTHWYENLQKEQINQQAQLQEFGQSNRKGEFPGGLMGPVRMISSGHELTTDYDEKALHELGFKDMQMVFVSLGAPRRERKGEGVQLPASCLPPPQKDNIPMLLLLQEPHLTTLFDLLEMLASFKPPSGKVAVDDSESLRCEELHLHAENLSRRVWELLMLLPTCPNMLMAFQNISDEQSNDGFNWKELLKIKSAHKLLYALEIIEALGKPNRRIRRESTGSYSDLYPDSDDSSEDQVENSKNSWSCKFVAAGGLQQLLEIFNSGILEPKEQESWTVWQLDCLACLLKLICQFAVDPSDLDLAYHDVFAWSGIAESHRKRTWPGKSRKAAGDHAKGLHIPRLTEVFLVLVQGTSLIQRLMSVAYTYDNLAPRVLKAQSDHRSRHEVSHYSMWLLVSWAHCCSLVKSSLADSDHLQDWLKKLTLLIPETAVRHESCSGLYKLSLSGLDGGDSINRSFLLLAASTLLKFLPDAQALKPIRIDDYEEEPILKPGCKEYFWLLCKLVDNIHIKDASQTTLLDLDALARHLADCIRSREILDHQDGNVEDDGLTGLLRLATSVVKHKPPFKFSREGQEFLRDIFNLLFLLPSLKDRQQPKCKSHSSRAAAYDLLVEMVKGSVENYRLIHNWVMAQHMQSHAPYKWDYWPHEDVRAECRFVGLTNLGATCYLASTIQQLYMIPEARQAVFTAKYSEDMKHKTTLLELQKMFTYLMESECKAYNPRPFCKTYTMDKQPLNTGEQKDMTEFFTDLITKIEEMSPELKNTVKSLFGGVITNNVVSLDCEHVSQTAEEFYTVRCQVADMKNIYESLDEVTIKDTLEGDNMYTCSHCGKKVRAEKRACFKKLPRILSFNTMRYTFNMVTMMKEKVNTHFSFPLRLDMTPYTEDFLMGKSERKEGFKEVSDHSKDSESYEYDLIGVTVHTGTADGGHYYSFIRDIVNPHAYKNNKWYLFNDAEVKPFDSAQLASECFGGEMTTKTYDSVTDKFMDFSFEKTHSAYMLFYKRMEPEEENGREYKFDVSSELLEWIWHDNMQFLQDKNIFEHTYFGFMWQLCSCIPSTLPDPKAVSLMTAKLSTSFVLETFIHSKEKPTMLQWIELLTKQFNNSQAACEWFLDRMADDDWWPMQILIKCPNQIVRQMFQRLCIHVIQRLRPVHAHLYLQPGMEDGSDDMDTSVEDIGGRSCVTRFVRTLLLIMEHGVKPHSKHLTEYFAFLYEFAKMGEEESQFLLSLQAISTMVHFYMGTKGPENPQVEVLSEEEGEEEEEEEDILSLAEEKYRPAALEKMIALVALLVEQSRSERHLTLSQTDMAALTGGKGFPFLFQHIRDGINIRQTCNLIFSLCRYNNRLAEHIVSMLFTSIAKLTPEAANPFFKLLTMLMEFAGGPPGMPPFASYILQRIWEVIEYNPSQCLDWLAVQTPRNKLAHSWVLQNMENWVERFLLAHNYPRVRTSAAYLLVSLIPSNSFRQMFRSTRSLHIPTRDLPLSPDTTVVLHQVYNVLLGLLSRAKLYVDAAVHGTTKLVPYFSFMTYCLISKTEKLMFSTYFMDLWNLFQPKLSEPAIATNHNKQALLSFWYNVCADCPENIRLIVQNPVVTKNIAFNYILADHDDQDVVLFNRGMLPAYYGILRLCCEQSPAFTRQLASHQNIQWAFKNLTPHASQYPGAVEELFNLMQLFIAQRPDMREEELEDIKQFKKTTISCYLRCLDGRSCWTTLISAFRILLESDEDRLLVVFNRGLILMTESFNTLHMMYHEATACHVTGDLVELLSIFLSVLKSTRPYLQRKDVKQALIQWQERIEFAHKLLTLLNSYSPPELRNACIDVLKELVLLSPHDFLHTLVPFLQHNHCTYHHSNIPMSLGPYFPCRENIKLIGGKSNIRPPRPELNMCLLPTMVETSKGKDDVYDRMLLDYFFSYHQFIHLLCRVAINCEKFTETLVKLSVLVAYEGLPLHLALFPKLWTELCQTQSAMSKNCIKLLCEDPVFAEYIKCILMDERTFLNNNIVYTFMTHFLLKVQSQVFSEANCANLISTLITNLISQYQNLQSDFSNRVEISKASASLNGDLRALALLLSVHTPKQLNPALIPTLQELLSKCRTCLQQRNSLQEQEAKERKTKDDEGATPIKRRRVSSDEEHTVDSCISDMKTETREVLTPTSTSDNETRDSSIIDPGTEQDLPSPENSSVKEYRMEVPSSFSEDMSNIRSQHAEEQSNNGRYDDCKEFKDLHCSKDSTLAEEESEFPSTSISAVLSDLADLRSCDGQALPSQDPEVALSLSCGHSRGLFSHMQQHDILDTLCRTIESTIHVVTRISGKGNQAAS
In short: (§1)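 Fragment (200 µM) or vehicle was incubated for 3 h with triplicate HEK293T lysate samples of 495 µg, which were then treated with Biotin-Ahx-Ub-VS at 0.5 µM final for 1 h. Labelled DUBs were enriched on NeutrAvidin, digested with LysC and trypsin, and analysed by diaPASEF LC-MS/MS. Values are average log2 fragment/vehicle ratios from an unpaired t-test on global-median-normalised Spectronaut label-free quantities, using proteins with ≥2 unique peptides.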

USP36 = target: T1, USP36 (UniProt Q9P275)
T1 sequence (whole entry): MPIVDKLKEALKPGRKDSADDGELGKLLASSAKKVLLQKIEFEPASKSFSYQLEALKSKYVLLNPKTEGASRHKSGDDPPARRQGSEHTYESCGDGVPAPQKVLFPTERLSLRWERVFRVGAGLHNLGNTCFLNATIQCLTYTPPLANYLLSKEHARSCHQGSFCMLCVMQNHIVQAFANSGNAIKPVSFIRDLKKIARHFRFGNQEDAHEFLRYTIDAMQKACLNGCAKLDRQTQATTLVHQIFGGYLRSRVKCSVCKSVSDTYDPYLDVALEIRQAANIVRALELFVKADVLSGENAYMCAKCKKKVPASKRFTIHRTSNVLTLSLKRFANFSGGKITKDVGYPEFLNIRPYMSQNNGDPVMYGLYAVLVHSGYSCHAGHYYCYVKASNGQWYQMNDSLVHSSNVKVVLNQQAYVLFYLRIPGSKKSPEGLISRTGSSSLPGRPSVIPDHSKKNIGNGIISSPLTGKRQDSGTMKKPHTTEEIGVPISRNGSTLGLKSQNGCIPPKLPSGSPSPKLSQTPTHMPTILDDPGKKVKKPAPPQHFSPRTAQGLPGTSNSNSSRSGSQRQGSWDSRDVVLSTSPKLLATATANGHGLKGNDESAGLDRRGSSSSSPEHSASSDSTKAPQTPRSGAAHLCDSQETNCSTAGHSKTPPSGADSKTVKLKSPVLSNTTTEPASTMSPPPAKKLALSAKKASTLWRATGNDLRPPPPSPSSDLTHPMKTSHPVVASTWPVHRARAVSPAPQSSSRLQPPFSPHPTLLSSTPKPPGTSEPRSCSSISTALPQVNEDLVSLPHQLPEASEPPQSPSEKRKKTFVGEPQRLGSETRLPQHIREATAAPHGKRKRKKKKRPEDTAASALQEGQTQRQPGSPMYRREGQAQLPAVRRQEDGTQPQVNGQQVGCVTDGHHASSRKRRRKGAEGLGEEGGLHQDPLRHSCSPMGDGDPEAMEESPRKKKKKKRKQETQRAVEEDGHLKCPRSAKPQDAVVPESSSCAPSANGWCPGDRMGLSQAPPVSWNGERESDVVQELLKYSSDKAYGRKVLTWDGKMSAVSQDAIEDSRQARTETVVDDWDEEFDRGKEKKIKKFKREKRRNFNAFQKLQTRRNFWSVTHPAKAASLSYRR
In short: as §1

USP38 = target: T2, USP38 (UniProt Q8NB14)
T2 sequence (whole entry): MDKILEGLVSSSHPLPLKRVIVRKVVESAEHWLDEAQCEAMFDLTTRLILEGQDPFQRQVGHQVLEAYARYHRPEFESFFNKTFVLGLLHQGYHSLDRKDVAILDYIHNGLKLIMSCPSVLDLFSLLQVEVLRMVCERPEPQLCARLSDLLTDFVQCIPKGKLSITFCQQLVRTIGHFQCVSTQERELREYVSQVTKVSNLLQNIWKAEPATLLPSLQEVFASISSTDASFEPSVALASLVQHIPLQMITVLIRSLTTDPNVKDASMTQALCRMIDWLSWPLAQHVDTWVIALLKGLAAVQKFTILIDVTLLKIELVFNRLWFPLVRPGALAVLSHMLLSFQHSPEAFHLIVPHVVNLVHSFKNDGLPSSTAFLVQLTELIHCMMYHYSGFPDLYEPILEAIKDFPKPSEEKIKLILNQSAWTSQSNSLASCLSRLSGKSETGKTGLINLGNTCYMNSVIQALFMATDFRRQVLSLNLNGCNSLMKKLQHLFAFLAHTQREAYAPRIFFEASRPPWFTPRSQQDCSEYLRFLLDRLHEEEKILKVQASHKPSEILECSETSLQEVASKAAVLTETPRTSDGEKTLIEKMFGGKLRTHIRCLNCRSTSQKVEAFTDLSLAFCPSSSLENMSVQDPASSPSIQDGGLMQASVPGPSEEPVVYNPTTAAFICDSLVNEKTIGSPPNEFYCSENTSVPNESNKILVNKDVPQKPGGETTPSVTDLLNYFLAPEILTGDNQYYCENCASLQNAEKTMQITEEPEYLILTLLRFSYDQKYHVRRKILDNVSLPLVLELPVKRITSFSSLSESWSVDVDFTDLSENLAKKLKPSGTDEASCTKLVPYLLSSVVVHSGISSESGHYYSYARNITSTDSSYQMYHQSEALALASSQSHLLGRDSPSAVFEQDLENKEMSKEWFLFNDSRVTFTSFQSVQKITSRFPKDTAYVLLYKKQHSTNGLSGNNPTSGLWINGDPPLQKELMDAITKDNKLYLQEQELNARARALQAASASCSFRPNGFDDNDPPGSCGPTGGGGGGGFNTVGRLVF
In short: as §1

USP39 = target: T3, USP39 (UniProt Q53GS9)
T3 sequence (whole entry): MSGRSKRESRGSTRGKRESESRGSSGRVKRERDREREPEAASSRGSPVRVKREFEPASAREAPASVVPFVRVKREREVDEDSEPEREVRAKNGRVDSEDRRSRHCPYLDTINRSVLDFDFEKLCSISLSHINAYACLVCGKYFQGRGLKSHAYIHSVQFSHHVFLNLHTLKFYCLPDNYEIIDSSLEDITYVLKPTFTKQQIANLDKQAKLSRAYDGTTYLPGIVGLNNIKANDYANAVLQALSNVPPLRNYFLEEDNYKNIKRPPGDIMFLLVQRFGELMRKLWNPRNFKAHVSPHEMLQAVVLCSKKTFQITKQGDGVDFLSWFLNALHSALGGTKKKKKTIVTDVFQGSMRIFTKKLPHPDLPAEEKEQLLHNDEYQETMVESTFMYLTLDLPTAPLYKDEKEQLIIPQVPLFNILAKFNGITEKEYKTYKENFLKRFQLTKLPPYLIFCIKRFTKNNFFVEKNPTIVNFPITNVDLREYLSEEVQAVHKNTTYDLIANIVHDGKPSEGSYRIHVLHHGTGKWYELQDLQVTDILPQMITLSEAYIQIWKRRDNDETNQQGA
In short: as §1

USP4 = target: T4, USP4 (UniProt Q13107)
T4 sequence (whole entry): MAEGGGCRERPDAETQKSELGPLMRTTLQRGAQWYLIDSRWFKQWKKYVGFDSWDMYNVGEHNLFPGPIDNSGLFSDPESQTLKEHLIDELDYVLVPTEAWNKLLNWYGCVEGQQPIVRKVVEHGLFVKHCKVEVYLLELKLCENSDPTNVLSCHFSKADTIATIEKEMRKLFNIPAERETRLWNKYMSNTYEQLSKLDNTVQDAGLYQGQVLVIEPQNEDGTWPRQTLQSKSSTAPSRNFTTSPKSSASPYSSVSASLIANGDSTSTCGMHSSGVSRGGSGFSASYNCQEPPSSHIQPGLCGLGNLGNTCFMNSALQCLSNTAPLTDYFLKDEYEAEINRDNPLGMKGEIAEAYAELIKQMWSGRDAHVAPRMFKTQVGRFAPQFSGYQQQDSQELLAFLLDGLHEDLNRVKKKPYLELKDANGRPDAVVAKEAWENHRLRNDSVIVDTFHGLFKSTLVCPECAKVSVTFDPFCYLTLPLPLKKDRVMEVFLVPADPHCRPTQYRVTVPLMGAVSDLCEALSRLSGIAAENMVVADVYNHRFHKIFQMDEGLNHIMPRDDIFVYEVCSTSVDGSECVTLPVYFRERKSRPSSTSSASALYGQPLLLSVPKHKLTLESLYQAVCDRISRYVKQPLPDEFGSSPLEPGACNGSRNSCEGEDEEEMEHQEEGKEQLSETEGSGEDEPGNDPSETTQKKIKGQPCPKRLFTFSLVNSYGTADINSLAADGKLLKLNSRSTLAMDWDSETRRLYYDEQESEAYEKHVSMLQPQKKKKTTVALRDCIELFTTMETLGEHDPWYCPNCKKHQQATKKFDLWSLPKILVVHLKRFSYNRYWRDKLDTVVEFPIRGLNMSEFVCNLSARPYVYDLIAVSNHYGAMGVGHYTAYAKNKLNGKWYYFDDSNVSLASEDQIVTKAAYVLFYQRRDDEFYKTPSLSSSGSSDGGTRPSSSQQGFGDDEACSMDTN
In short: as §1

Measured: log2 ratio of Biotin-Ahx-Ub-VS probe labelling

Cc1ccc(CC(NC(=O)CCl)c2ccccn2)cc1.Cl (stereo not given)
inactive: USP34 -0.162 | USP36 0.13 | USP38 -0.114 | USP39 -0.181 | USP4 0.169
